From PubChem
TEAD-YAP inh – TEAD-YAP interaction inhibition, primary screen, TEAD-YAP interaction inhibitor project, luminescence, HEK-TIYL cells | TEAD-Gal4/YAP UAS-luciferase luminescence | inhibition, % at 9.12 µM | 640,000 compounds, 1.4% hits | AID 1259422, 2018; in the data active means inhibition above about 32%;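 further: 0% = median of test compound wells and 100% = reference inhibitor wells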
FBW7 act – FBW7 E3 ligase activators, primary screen, biochemical, AlphaScreen, human; F-box/WD repeat-containing protein 7 (Homo sapiens), Q969H0; AlphaScreen FBW7–phospho-cyclin E peptide binding, activator screen; normalized activity (activation), % at 26.1 µM; 650,000 compounds, 0.13% hits; in the data active means normalized activity above about 1.9%;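 further: purified mutant Fbw7 with reduced substrate affinity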
MITF primary – MITF inhibitors, primary screen, biochemical, AlphaScreen, human. AlphaScreen MITF homodimerization, bead proximity signal. inhibition, % at 2.6 µM. 650,000 compounds, 0.91% hits; in the data active means inhibition above about 50%;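 further: 0% = vehicle wells with protein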
GPR151 ag – activators of human GPR151, primary screen, cell-based, PathHunter beta-arrestin, luminescence; activation, % at 11.2 µM; AID 1508602, 2020; G-protein coupled receptor 151 (Homo sapiens), Q8TDV0; 650,000 compounds, 1% hits; PathHunter beta-arrestin GPR151 cells; in the data active means activation above about 4.9%;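 further: 0% = median of compound wells and 100% = cells with positive control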
* hit, by the source's call. Most compounds without a hit are left out; they make up all but 3.4% or so of the library.

SMILES | TEAD-YAP inh | FBW7 act | MITF primary | GPR151 ag
Cc1nn2c(=O)/c(=C/c3ccco3)sc2nc1=O | 4 | 0 | 77* | 0
CN1/C(=C\C(=O)CSCc2ccco2)C(C)(C)c2ccccc21 | 0 | 0 | 6 | 0
Cc1ccc(S(=O)(=O)N2CCN(Cc3cccc(C)c3)CC2)cc1 | -6 | 0 | 3 | 0
COc1ccc2c(C)nc(N3CCCC(C(=O)N4CCCCC4C)C3)nc2c1 (stereo not drawn) | 2 | 0 | 2 | -1
CC1=NN(c2ccc(C)cc2)C(=O)C1 | 3 | -1 | 13 | -1
CCOC(=O)C1=C(C)NC2=C(C(=O)CC(c3cccs3)C2)C1c1ccc(F)cc1 (stereo not drawn) | 70* | 0 | -3 | 2
CCN1CCN(Cc2ccc(NC(=O)Nc3ccccc3)cc2)CC1 | 52* | 0 | 3 | 0
CS(=O)(=O)Cc1cccc(-c2ccnc(Nc3ccc(-n4ccnn4)cc3)n2)c1 | 41* | 0 | -9 | 0
CC[n+]1c(I)ccc2cc(OC)ccc21 | -2 | 0 | -1 | 2
c1ccc2c(Nc3nc4ncnc(Nc5ccc(N6CCOCC6)cc5)c4[nH]3)nccc2c1 | 40* | 0 | 45 | 0
O=C(CC1CC(=O)Oc2ccccc21)Nc1nccs1 (stereo not drawn) | 7 | 0 | 9 | -1
COCCNC(=O)c1ccc2c(c1)CC(c1nc3ccc(-c4ccnc(N)n4)cc3[nH]1)CO2 (stereo not drawn) | -8 | 0 | 13 | 0
COc1ccc(-n2c(/C=C/N(C)C)c([N+](=O)[O-])c3ccc(O)c(COC(C)=O)c32)cc1 | 12 | 0 | 15 | 0
Cc1ccc2nc(C(C#N)C(=O)c3nc(S(C)(=O)=O)ncc3Cl)[nH]c(=O)c2c1 (stereo not drawn) | 8 | 0 | -15 | 1
CCOCCCNC(=O)c1ccc2c(c1)N=C(CC)c1ccccc1S2 | 58* | 0 | 8 | 0
COc1cc(OC)c(OC)cc1CN1CCN(c2ccc(F)cc2)CC1 | 0 | 0 | 44 | 1
Cc1nc2c(ccc3nc(NC(=O)c4ccco4)sc32)s1 | 50* | 0 | 19 | -2
COc1cc(CCC(=O)N2CCCCC2c2nc3cc(C)c(C)cc3[nH]2)on1 (stereo not drawn) | 41* | 0 | -1 | -1
CC(C)(C)n1ncc2c(=O)n(CC(=O)OCc3ccccc3)cnc21 | 82* | 0 | 0 | -1
Cc1[nH]c2ccc(-c3nnc(SCC(=O)Nc4cccc([N+](=O)[O-])c4)n3Cc3ccccc3)cc2c1C | 1 | 0 | -6 | 0
COc1cc(OC)cc(C(=O)N2CCN(Cc3cccc(Oc4ccccc4)c3)CC2)c1 | -3 | 0 | 37 | 2
Cc1cccc(NS(=O)(=O)c2nnc(NC(=O)c3ccccc3F)s2)c1 | -3 | 0 | -5 | -2
COc1ccc(-c2cc(=O)c3cc(O)ccc3o2)cc1 | 43* | 0 | 9 | -3
C/C(=N\NC(=O)c1nnn(-c2nonc2N)c1-c1ccccc1)c1ccc(O)cc1O | 43* | 0 | -2 | 2
CCN1C=C\C(=C/C=C(/C=C/c2cc[n+](CC)cc2)c2cc[n+](CC)c3ccccc23)c2ccccc21 | 7 | 0 | 1 | 0
SMILES | TEAD-YAP inh | FBW7 act | MITF primary | GPR151 ag
CN(C)CCNC(=O)c1cccc(-c2cnn3c(NCc4cccs4)ccnc23)c1 | 93* | 0 | -1 | 0
COc1ccc(N2CCN(C(CNS(=O)(=O)c3ccc(OC)c(C)c3)c3ccco3)CC2)cc1 (stereo not drawn) | 6 | 0 | 68* | 0
O=C(NCCc1ccccc1)C1C2C3CCC(C3)C12 (stereo not drawn) | 58* | 0 | -5 | -4
O=C(Nc1cc(=O)[nH]c(=O)[nH]1)c1cccc(Cl)c1 | 40* | 0 | -5 | -2
Cc1cccc(C)c1-n1c(SCc2ccccc2F)nc2c(sc(=S)n2-c2c(C)cccc2C)c1=O | 41* | 0 | 0 | 2
CCOCCn1cnc2sc(C(=O)Nc3cnc4ccccc4c3)c(C)c2c1=O | 79* | 0 | 14 | 1
c1ccc(-c2ccccc2OCCOCCN2CCCC2)cc1 | -1 | 0 | 21 | 0
COc1cc(Nc2nc(-c3ccc(C(N)=O)cc3)nc3c2ncn3-c2ccsc2)cc(OC)c1OC | 54* | 0 | 10 | 0
CCOC(=O)c1cccc2c1N[C@@H](c1ccc(C(=O)O)cc1)[C@H]1CC=C[C@@H]21 | 8 | -1 | 76* | 0
COc1ccc(-c2nnc(SCC(=O)Nc3ccc(N)cc3)n2-c2ccccc2)cc1 | -2 | 6.5* | -92 | 0
COc1ccc(N(Cc2ccccc2)C(=O)c2nc(S(C)(=O)=O)ncc2Cl)cc1 | 98* | 0 | 6 | 0
O=C(CN1CCN(CC(=O)Nc2ccc(F)cc2)CC1)Nc1ccc(F)cc1 | 12 | 0 | 6 | 0
Cc1nc2ccc3nc(NC(=O)c4ccco4)sc3c2s1 | -48 | 26* | -20 | 1
Cc1ccccc1NC(=O)NC1(C(F)(F)F)Oc2ccc(Cl)cc2O1 (stereo not drawn) | 4 | 0 | 29 | 0
Cc1ccc2nc(-c3ccc(NC(=O)CSc4ncn[nH]4)cc3)sc2c1 | 73* | 0 | 4 | -2
CC1=NN(c2nc3ccccc3s2)C(=O)/C1=C\N(C)C | 68* | 0 | 9 | -9
COc1cccc(NC(=O)c2cnc(N3CCN(c4ccccn4)CC3)c3ccccc23)c1 | 62* | 0 | -4 | 1
CNC(=O)c1ccccc1Nc1cc(NC(=O)Cc2ccc3c(c2)OCO3)ncc1C(F)(F)F | 75* | 0 | 12 | 0
CN1CCN(c2ccc(NC(=O)COc3ccccc3[N+](=O)[O-])cc2)CC1 | 6 | 0 | 15 | 1
COc1ccc(CC(=O)N2CCC(c3nc(C)ncc3-c3ccncc3)CC2)cc1 | -17 | 2.4* | 17 | 0
O=C(CSc1nnns1)Nc1ccc(F)c(Cl)c1 | -4 | 0 | 5 | -1
COc1cccc(CN2CCC(N3CCCC3)CC2)c1OC | 3 | 0 | 20 | 2
COCc1cc(CN2CCN(C)CC2)c(O)c2ncccc12 | 8 | -1 | 101* | 0
O=C(CSc1ccccc1)N1CCOc2ccc(-c3ccncc3)cc21 | 34* | 0 | 11 | -1
COC(=O)[C@@H]1CCCN1Cc1ccc2c(c1)CN(Cc1ccc(NC(C)=O)s1)CCO2 | 12 | 0 | -2 | -2
SMILES | TEAD-YAP inh | FBW7 act | MITF primary | GPR151 ag
Cc1cccc(OS(=O)(=O)c2cn(C)c(=O)n(C)c2=O)c1 | -1 | 3.6* | 3 | -1
CN1/C(=C/C(=O)c2ccco2)C(C)(C)c2ccccc21 | 35* | 1 | 5 | 4
O=C(COc1ccc(Cl)cc1Cl)Nc1ccccc1 | 36* | 0 | 6 | 1
COc1cccc(-c2nc(/C=C3\C(C)=Nc4ccccc43)c(O)o2)c1 | 0 | 1 | 7 | -1
CCC(=O)Oc1ccc2c(=O)c(-c3ccc(OC)c(OC)c3)c(C)oc2c1 | -7 | 1 | 8 | 0
COC(C(=O)Nc1ccnn1C1CCN(Cc2ccc(F)cc2)CC1)c1ccccc1 (stereo not drawn) | 0 | 0 | -3 | -1
